Only a selection was taken, and hits are over-represented in it overall.
KDM5B inh = blocks human KDM5B histone demethylase activity. AID 1347165. 2.6% of 220,000 active. KDM5B demethylase, FDH-coupled NADH fluorescence (FDH is formaldehyde dehydrogenase). Potency, µM (series often up to 57.7 µM), most hits filed as inhibitors; active means well fitted inhibition curve with a large enough effect; further: nearly all actives have a fitted effect of over 70% in size
Target sequence (Q9UGL1 whole entry, looked up): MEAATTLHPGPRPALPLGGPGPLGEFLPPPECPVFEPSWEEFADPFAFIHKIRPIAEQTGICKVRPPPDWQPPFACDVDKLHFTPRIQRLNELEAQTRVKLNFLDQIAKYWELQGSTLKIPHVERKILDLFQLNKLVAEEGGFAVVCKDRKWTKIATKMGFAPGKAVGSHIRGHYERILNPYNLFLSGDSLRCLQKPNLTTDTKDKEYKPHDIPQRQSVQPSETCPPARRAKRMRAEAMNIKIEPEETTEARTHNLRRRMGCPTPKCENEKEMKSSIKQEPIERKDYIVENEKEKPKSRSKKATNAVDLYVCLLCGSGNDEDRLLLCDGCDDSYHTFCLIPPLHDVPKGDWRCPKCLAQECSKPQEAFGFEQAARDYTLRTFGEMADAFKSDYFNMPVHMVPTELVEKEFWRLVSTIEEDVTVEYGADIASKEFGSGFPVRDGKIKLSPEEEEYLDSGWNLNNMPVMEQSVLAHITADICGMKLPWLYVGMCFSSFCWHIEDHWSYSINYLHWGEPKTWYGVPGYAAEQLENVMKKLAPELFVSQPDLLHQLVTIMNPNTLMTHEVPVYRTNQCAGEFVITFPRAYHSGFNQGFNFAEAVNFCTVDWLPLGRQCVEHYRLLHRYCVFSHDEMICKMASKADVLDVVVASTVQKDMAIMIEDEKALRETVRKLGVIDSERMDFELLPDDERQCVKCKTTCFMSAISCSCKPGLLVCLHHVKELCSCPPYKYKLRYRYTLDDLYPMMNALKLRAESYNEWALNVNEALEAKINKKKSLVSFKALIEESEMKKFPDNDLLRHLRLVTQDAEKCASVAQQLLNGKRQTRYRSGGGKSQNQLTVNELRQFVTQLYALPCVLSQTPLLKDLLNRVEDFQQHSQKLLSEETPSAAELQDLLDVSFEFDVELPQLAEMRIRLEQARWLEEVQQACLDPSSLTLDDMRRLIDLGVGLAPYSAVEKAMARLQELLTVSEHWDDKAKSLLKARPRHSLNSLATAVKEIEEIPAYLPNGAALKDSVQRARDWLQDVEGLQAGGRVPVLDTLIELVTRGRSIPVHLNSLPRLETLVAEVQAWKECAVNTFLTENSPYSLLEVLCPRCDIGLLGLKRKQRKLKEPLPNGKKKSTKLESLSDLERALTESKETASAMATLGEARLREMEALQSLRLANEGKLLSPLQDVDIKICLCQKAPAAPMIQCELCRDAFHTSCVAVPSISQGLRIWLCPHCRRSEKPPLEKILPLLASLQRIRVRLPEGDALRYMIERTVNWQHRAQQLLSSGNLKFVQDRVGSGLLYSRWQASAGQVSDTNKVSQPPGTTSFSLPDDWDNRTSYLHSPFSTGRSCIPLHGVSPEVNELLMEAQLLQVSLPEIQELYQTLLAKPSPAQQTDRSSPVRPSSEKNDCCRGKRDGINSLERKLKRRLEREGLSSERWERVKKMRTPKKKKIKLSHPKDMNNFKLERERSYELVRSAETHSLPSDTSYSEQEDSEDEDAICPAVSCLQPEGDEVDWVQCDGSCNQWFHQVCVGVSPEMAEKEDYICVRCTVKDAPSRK
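Inhibition is measured as reduced NADH fluorescence generation from FDH coupling to formaldehyde release. Truncated KDM5BΔAP at 200 nM final acts on H3K4me3 peptide (12.5 µM in substrate mix) in pH 7.5 HEPES buffer with Tween-20, 30 min, room temperature.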
Each line names hits and unclear results; the compound was inactive in the other large screens.

CC(C)n1nc(OC(C)(C)C(=O)NCCOc2ccccc2)c2cc(CN3CCOCC3)ccc21	KDM5B inh 28µM
CC(C)NC(=O)NCc1ccc(C(=O)NCC2(c3ccccc3)CCCC2)cc1	none
CC1CCC(C(C)C)/C(=N/NC(N)=O)C1 (stereo not drawn)	none
NC(=O)CNC(=O)c1cc2n(n1)CC(c1ccc(Br)cc1)OC2 (stereo not drawn)	none
Cc1ccc(C2c3c(-c4cc(C)cc(C)c4O)n[nH]c3C(=O)N2CCCO)cc1 (stereo not drawn)	none
CCOC(=O)C1=CN(c2ccc(OCC)cc2)C=C(C(=O)OCC)C1c1ccc2c(c1)OCO2	none
O=C(Nc1ccc(F)cc1)c1cccn2nccc12	none
Cn1ccc2c(C(=O)NCc3cccnc3)nc(-c3cccc(F)c3)cc21	KDM5B inh 22µM
N#C/C(=C\c1c[nH]c2ccccc12)c1ccccc1	none
O=C(c1nc(-c2cccc(C(F)(F)F)c2)c2cnccn12)N1CCN(c2ncccn2)CC1	KDM5B inh 28.2µM
CN(C)C(=O)C(Cl)c1ccccc1 (stereo not drawn)	none
CC(C)c1cc(CN(C)Cc2cn[nH]c2-c2ccc(F)cc2)no1	KDM5B inh 28µM
Cn1cnc2c1c(=O)n(CC(=O)N(CCc1cccs1)Cc1cccs1)c(=O)n2C	none
Cc1ccc2[nH]cc(CCn3ccc4c(cnc5ncnn54)c3=O)c2c1	none
CCN(CC)S(=O)(=O)c1ccc(Cl)c(NC(=O)COC(=O)c2cc(=O)c3ccccc3o2)c1	none
COc1cc(C#N)ccc1OCCOc1ccccc1C(C)=O	none
CCOc1ccc(-c2nc(CNC(=O)Nc3cccc(OC)c3)c(C)o2)cc1	none
O=C1c2cnc(-c3cccc(CO)c3)nc2OCCN1c1ccccc1	none
Cc1ccc(-c2cc(C(=O)N3CCN(C(=O)c4ccco4)CC3)c3ccccc3n2)o1	none
Cc1cc(C(=O)N2CCN(S(=O)(=O)c3ccc(F)cc3F)CC2)c(C)n1Cc1ccco1	none
COc1cccc(NC(=O)C(Cc2ccc(OC)cc2OC)c2nn[nH]n2)c1 (stereo not drawn)	none
O=S(CCCOc1ccc(F)cc1)Cc1ccc(F)cc1 (stereo not drawn)	none
Cc1cc(C)c2c(CC(=O)Nc3c(C)cccc3C)coc2c1	none
CC(C)c1cc(C(=O)NCC2CCN(c3cnn(C)c(=O)c3)C2)n(C)n1 (stereo not drawn)	none
CC(C)c1ccc(Nc2c(-c3ccc(N(C)C)cc3)nc3cnccn23)cc1	none
CN1C(=O)c2cccn2CC1CNC(=O)NCCc1ccccc1 (stereo not drawn)	none
CCCCCCNC(=O)C(C#N)c1nc2ccccc2nc1N(CC)CC (stereo not drawn)	none
COc1ccc(-c2ncc(CN3CCOC(c4cccnc4)C3)cn2)cc1 (stereo not drawn)	KDM5B inh 22µM
NNC(=S)Nc1ccc(Br)cc1	none
O=C(CCNc1c(-c2cccc(F)c2)nc2cnccn12)N1CCCC1	KDM5B inh 28µM
O=C(O)C1CCN(C(=O)CSc2nnc(-c3ccccc3F)n2C2CCCC2)CC1	none
C[C@]1(CO)[C@H]2Cc3sc(NC(=O)C4CCCCC4)nc3[C@@H](CC(=O)N3CCOCC3)[C@]2(C)CC[C@H]1O	none
CC(=O)Nc1ccc(CC(=O)N2CCC(C)(c3noc(C)n3)CC2)cc1	none
CCCNC(=O)CCc1ccnc(N2CCOCC2)c1	KDM5B inh 28.2µM
O=C(Nc1ccc([C@@H](O)[C@H]2COCC(=O)N2Cc2ccc(F)cc2)cc1)c1ccc2c(c1)OCO2	none
Cc1cc(Br)ccc1SCC(=O)OCC(=O)Nc1ccccc1OC(F)F	none
CC1=C(C(=O)Nc2ccc(C)cc2C)C(c2ccc(C)cc2)NC(=S)N1 (stereo not drawn)	none
Cc1ccn(CC(=O)N[C@@H]2CN(c3ccncn3)C[C@H]2CN(C)C)n1	none
Cc1noc(C)c1-c1cnc(Nc2cccc(C(F)(F)F)c2)c2c1CCO2	KDM5B inh 35µM
Cc1cccc(C)c1NC(=O)C1(NC=O)CCCCC1	none
N#C/C(=C/c1cc2ccccc2o1)c1nc2ccccc2[nH]1	none
Cc1ccc(C(=O)NCCN2CCOCC2)cc1S(=O)(=O)N1CCCCC1	none
CC(C)(C)c1ccnc(N[C@H]2CO[C@H]3[C@@H]2OC[C@@H]3NS(=O)(=O)c2cccs2)n1	none
Cc1ccc(C(=O)N[C@@H]2CN(c3ncccn3)C[C@H]2CO)nc1	KDM5B inh 20µM
O=Cc1cccc(-c2ccc(C(=O)O)cn2)c1	none
CC(C)=C(/C(=C/CS(=O)(=O)c1ccc(C)cc1)S(=O)(=O)c1ccc(Br)cc1)S(=O)(=O)c1ccc(Br)cc1	none
Cc1cccc2n[nH]nc12	none
N#Cc1c(NC(=O)CCn2nnc(-c3cccc(Cl)c3)n2)sc2c1CCCC2	none
C[N+]1(CC#Cc2ccc(C#CC[N+]3(C)CCCC3)cc2)CCCC1	none
Fc1ccc(Nc2nc(-c3ccc(F)cc3)cs2)cc1	none
CN1CCN(c2cc(=O)c3ccnc(-c4ccc(F)cc4)c3o2)CC1	KDM5B inh 28µM
Cc1ccc(S(=O)(=O)NC[C@H]2O[C@H](Cc3cc(-c4cccc(O)c4)on3)CC[C@@H]2O)cc1	none
S=C(NCc1ccc(Cl)cc1)NCc1cccs1	none
Fc1cc(F)cc(Cc2nc3nccc(-c4cc5ccccc5o4)n3n2)c1	none
OCCNC(=S)Nc1ccc(Br)cc1	none
Cc1ccccc1-n1nnc(C(=O)NC2CCCC2)c1N	none
COc1ccc(Cc2nnc(Nc3ccc(OC)cc3)[nH]c2=O)cc1	none
Cc1ccc(NCCC(=O)O)cc1	none
CCOC(=O)CSCC(=O)NCc1cccs1	none
Cc1ccccc1CC(=O)N1CCCn2cc(-c3cccc(C#N)c3)nc21	KDM5B inh 22.4µM
COc1cc(F)ccc1-c1nc(N2CCOCC2)cc2c1CN(CC(F)(F)F)C2=O	KDM5B inh 31.6µM
Clc1cccc(Cn2c(-c3cncs3)nc3ccccc32)c1	none
CCOc1cc(=O)n2c(c1C(=O)Nc1cccc(F)c1C)CCCC2	none
O/N=C/c1cccc(Oc2ccccc2)c1	none
CC(=O)Nc1cccc(-c2nc(-c3ccccc3)no2)c1	none
C/C(=N\O)c1ccc(OCC(O)CNC(C)C)cc1 (stereo not drawn)	none
Cc1noc2c(-c3cccnc3NC(C)C)cc(-c3ccccc3)nc12	KDM5B inh 32µM
Cc1[nH]c2ccccc2c1C(=O)/C(C#N)=C\c1ccccc1Cl	none
CN1/C(=C\C(=O)CN2CCN(C(c3ccccc3)c3ccccc3)CC2)C(C)(C)c2ccccc21	none
CN1CCC(N2CC[C@H](c3nc4ccc(C#N)cc4[nH]3)C2)CC1	KDM5B inh 35µM
COc1ccc2[nH]c(C(=O)N(C)Cc3ccccc3)c(C)c2c1	none
CCN(CC(O)COCCC12CC3CC(CC(C3)C1)C2)C1CCCCC1 (stereo not drawn)	none
CC(C)CCn1nc(C(=O)OCC(=O)c2ccc3c(c2)NC(=O)CO3)c2ccccc2c1=O	none
CCN(CC)CCNC(=O)CCc1cc2cc(OC)ccc2[nH]c1=O	KDM5B inh 28µM
